# ATXN viability: viability counter-screen for ATXN expression inhibitors; hit rate 0.49% among 400,000; S2 cells (HEK-293 line with an ATXN2-luciferase reporter) viability, CellTiter-Fluor protease fluorescence, 24 h; Potency, µM (top dose mostly 56.7 µM), hits mostly cytotoxic; further: nearly all actives have a fitted effect of over 40% in size
# Nrf2 inh: Nrf2 pathway inhibition. A549 ARE-Fluc reporter, luciferase luminescence, 18-24 h. hit rate 2.1% among 360,000. Potency, µM (top dose mostly 46 µM), inactives show at the highest dose activity change, negative = inhibition, most hits filed as inhibitors; further: on the % scale 0 is the no-effect control and ±100 the full control effect; nearly all actives have a fitted effect of over 60% in size
#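 In this cell-based qHTS, ARE-driven firefly luciferase in A549 cells reports Nrf2 activity; the luminescent signal after BugLite lysis is the measured value, with a prior CellTiter-Fluor read for cell health.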
# Nrf2 activator: Nrf2 pathway activation. AREc32 ARE-luciferase reporter (MCF7-derived line), luminescence, 24 h. Potency, µM (highest dose often 46.1 µM), for the others: at the top dose activation, most hits filed as activators. hit rate 0.31% among 410,000; further: % of control where 0% means no effect; nearly all actives have a fitted effect of over 65% in size
#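 Cells of the AREc32 ARE-luciferase line are plated in OPTI-MEM containing 5% FBS and left overnight at 37 deg C. Compounds are pinned in, incubation continues 24 hr, and firefly luciferase signal is then measured.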
# ATXN2 expr inh: reduces ATXN2 reporter expression in HEK-293 cells; HEK-293 ATXN2-luciferase reporter, luminescence, 24 h; Potency, µM (titrated, usually from 57 µM), for inactives: top-dose activity change, negative = inhibition, hits mostly inhibitors; hit rate 0.72% among 360,000; AID 1745845; further: on the % scale 0 is the no-effect control and ±100 the full control effect; nearly all actives have a fitted effect of over 55% in size
#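 ATXN2-luciferase reporter cells (luciferase flanked by upstream and downstream ATXN2 gene portions) were treated 24 h at 37 °C with compounds at up to 57 uM. SteadyGlo luminescence gave expression; GF-AFC fluorescence gave viability.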
# A549 tox-1: A549 cytotoxicity, counter-screen for Nrf2 inhibitors. A549 ARE-Fluc cells, CellTiter-Fluor viability, 18-24 h. Potency, µM (top dose mostly 46 µM), for the others: at the top dose activity change, negative = cytotoxicity, most hits filed as inhibitors. hit rate 0.16% among 390,000. AID 504648; further: on the % scale 0 is the no-effect control and ±100 the full control effect
#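 A549 ARE_Fluc cells in 5% FBS OPTI-MEM were exposed to compounds in concentration-response for 18-24 h at 37 deg C. Viability was read by CellTiter-Fluor fluorescence (Ex 405/Em 525) after 30 min, before the luciferase read.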
# FLuc counter 3: blocks purified firefly luciferase in Nrf2 counterscreen | shares compounds with Nrf2 inh | purified firefly luciferase, luminescence inhibition | Potency, µM (titrated, usually from 57.5 µM), inactives show at the top dose activity change, negative = inhibition, usual class: inhibitors | hit rate 4% among 1,400; further: on the % scale 0 is the no-effect control and ±100 the full control effect; nearly all actives have a fitted effect of over 65% in size
# Target sequence (P08659 whole entry, looked up): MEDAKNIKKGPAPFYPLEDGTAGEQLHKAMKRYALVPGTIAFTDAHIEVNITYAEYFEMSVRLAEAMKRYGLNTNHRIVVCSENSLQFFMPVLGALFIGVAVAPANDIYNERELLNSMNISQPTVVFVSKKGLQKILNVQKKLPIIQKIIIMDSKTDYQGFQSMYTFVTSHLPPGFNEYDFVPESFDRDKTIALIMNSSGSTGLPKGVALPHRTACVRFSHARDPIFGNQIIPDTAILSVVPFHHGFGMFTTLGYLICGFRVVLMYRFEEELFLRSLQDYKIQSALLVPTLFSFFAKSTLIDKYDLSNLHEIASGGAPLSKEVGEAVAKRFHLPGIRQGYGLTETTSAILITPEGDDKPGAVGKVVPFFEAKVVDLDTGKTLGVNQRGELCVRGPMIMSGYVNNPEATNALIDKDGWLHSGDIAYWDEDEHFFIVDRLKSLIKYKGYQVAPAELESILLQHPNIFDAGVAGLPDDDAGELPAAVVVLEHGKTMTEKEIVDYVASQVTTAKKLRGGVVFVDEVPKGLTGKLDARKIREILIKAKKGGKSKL
# A549 tox-2: A549 cytotoxicity, Nrf2 inhibitor counterscreen. hit rate 2% among 1,400. AID 720523. Potency, µM (series often up to 46.1 µM), for inactives: at the top dose activity change, negative = cytotoxicity, actives largely listed as inhibitors. A549 ARE-Fluc cells, cytotoxicity counterscreen. shares compounds with Nrf2 inh;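 further: cells exposed to compounds for 18 to 24 hours; on the % scale 0 is the no-effect control and ±100 the full control effect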
# Nrf2 ARE inh: confirmation of Nrf2 inhibitors in A549 ARE reporter cells; shares compounds with Nrf2 inh; A549 ARE-firefly luciferase reporter, luminescence; Potency, µM (top dose mostly 46.1 µM), for inactives: at the top dose activity change, negative = inhibition, hits mostly inhibitors; hit rate 74% among 1,400; AID 720524; further: on the % scale 0 is the no-effect control and ±100 the full control effect; nearly all actives have a fitted effect of over 65% in size
# The depositor's hits bear a star; i = inactive; ? = inconclusive; . = not tested or not shown. A selection: hits, their analogues and other compounds. The true share with any hit is near 2.9%. The call rests on the fitted dose curve; in most records, active means well fitted curve in the direction sought with a large enough effect; inconclusive means small, poorly fitted or top-dose-only effect, or another doubt; inactive means no such curve, though single readings can be large; an effect the other way counts as inactive or inconclusive. Potency means the concentration at half of the fitted maximal effect.
SMILES,ATXN viability,Nrf2 inh,Nrf2 activator,ATXN2 expr inh,A549 tox-1,FLuc counter 3,A549 tox-2,Nrf2 ARE inh
Cc1oc(-c2ccc(Cl)cc2)nc1CN1CCCC(C(=O)NCCc2ccc(Cl)cc2)C1 (stereo unspecified),?,?,11%,-15%,-18%,.,.,.
COc1ccc(-c2noc(N3CCC(C(=O)Nc4ccccc4Cl)CC3)n2)cc1,?,-7%,-2%,?,2%,.,.,.
CCOC(=O)C1=C(C)NC(C)=C(C(=O)OCC)C1c1cccc([N+](=O)[O-])c1,i,.,3%,.,.,.,.,.
CC1(C)CC2CC(C)(CN2S(=O)(=O)c2ccc(C(=O)Nc3ccc(S(=O)(=O)N4CCOCC4)cc3)cc2)C1 (stereo unspecified),i,1.5µM*,1%,?,?,0%,2%,4.1µM*
Cc1nc(CN(C)c2ncnc3cc(-c4ccc5c(c4)OCO5)ccc23)cs1,.,-10%,.,.,-3%,.,.,.
CCC[C@H]1NC(=O)[C@H](C)N(C)C(=O)C(C)(C)C(=O)C(C)NC(=O)[C@H](Cc2ccc(OC)cc2)N(C)C(=O)[C@H](C(C)C)N(C)C(=O)CNC(=O)[C@H](CC(C)C)N(C)C(=O)CNC(=O)[C@H]([C@@H](C)CC)OC(=O)[C@H]1C (stereo partly specified),?,1µM*,-2%,?,1.5µM*,3%,?,1.8µM*
O=C(CCCc1nc(-c2ccc(Cl)cc2)no1)NC1CCCCC1,i,3.7µM*,0%,-29%,-15%,0%,-1%,.
Cc1ccccc1Cn1c2ccccc2c2cnn(CC(=O)NC(C)CCc3ccccc3)c(=O)c21 (stereo unspecified),?,-8%,-1%,-14%,1%,.,.,.
CC(=O)Nc1ccccc1OCC(=O)c1cc(C)n(Cc2cccs2)c1C,i,0.41µM*,3%,45%,?,15µM*,-4%,-24%
Cc1cccc(-c2ccc3[nH]c4c(c3c2)CCN2C[C@@H]([C@H](C)O)[C@@H](N(C)C(=O)Nc3ccc(F)cc3)C[C@@H]42)c1,.,.,-5%,?,.,.,.,.
CCCCCCCCNc1ncnc2ccccc12,i,5.8µM*,4%,?,?,-1%,-2%,7.3µM*
Cn1nc(C(C)(C)C)cc1C(=O)NCc1cc(F)cc2c1OCOC2,i,?,0%,.,-2%,-1%,-9%,3.7µM*
Cc1csc(CNc2ncnc3cc(-c4ccc5c(c4)OCO5)ccc23)n1,.,-5%,.,.,-8%,.,.,.
CCC=CC[C@H]1C(=O)CC[C@@H]1CC(=O)OC,.,.,.,-1%,.,.,.,.
CCN(CC)CC(=O)Oc1ccc(NC(C)=O)cc1,i,.,.,14%,.,.,.,.
O=C(Nc1ccc2c(c1)OCCO2)c1cccc2nc3ccccc3nc12,.,2.6µM*,0%,?,21µM*,?,12µM*,.
Cc1oc(-c2ccc(Cl)cc2)nc1CN1CCCC(C(=O)N2CCN(C(=O)c3ccco3)CC2)C1 (stereo unspecified),i,3.3µM*,1%,-37%,17%,0%,-15%,6.5µM*
COc1ccc(CCNC(=O)c2ccc(Cl)c(S(=O)(=O)N3CCCCCC3)c2)cc1,i,8.2µM*,-1%,.,-13%,0%,-10%,8.2µM*
Cc1[nH]n(-c2ccccc2)c(=O)c1/C=N/O,i,2%,0%,2%,0%,.,.,.
COc1cc(OC)c(/C=C/c2c3ccccc3cc[n+]2C)c(OC)c1,.,.,.,.,.,1%,?,2.1µM*
CC(=O)c1c(C)[nH]c(C(=O)OCC(=O)NCc2ccc(Cl)cc2)c1C,i,8.2µM*,6%,-37%,-14%,2%,0%,13µM*

# Screens from PubChem.
